According to publication PMC8384837, “Expanding the binding specificity for RNA recognition by a PUF domain”:

Experiments:
Assay in all cases: yeast three-hybrid, YBZ-1, SC-Leu-His + 0.5 mM 3-AT, 4 days
Conditions in all cases: tags: N-Gal4 AD-HA kept; label: inside an RPR1-promoter hybrid RNA with tandem MS2 sites; ssRNA
PUM1 PUF domain R5-FHI = PUM1 PUF domain R5-FHI (Homo sapiens, UniProt Q14671 828-1176, C1007F;R1008H;Q1011I)
Summary of the method: (§1)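 The interaction score is the log change in variant frequency from input to selection. Scores were computed in log2 with a pseudocount of 1 for absent variants, using Illumina sequencing of PCR-amplified repeat regions. The input came from four days on SC-Leu and the selection from four days on SC-Leu-His + 0.5 mM 3-AT. The cells were strain YBZ-1 (LexA–MS2 coat fusion, HIS3 reporter) co-expressing Pumilio-1 PUF domain libraries and matching RNA elements from a centromeric plasmid.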

PUM1 PUF domain R5-LQR = PUM1 PUF domain R5-LQR (Homo sapiens, UniProt Q14671 828-1176, C1007L;R1008Q;Q1011R)
Chain of PUM1 PUF domain R5-LQR (Q14671 828-1176 C1007L/R1008Q/Q1011R): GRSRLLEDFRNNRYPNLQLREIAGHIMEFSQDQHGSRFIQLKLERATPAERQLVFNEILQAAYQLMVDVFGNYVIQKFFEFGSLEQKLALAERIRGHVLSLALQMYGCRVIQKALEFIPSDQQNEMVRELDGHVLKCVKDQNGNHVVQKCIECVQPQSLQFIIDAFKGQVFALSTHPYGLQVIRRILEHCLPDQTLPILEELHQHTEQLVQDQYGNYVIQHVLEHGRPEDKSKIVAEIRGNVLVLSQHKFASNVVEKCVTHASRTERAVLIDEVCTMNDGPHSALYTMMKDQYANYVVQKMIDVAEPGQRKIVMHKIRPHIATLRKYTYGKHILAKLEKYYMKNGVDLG
Summary of the method: as §1

PUM1 PUF domain R5-QKV = PUM1 PUF domain R5-QKV (Homo sapiens, UniProt Q14671 828-1176, C1007Q;R1008K;Q1011V)
Chain of PUM1 PUF domain R5-QKV (Q14671 828-1176 C1007Q/R1008K/Q1011V): as the sequence (Q14671 828-1176 C1007L/R1008Q/Q1011R) above, with L180Q, Q181K, R184V counted along it
Summary of the method: as §1

PUM1 PUF domain R4-SYP = PUM1 PUF domain R4-SYP (Homo sapiens, UniProt Q14671 828-1176, N971S;H972Y;Q975P)
Chain of PUM1 PUF domain R4-SYP (Q14671 828-1176 N971S/H972Y/Q975P): as the sequence (Q14671 828-1176 C1007L/R1008Q/Q1011R) above, with N144S, H145Y, Q148P, L180C, Q181R, R184Q counted along it
Summary of the method: as §1

PUM1 PUF domain R4-MRG = PUM1 PUF domain R4-MRG (Homo sapiens, UniProt Q14671 828-1176, N971M;H972R;Q975G)
Chain of PUM1 PUF domain R4-MRG (Q14671 828-1176 N971M/H972R/Q975G): as the sequence (Q14671 828-1176 C1007L/R1008Q/Q1011R) above, with N144M, H145R, Q148G, L180C, Q181R, R184Q counted along it
Summary of the method: as §1

PUM1 PUF domain R4-ARR = PUM1 PUF domain R4-ARR (Homo sapiens, UniProt Q14671 828-1176, N971A;H972R;Q975R)
Chain of PUM1 PUF domain R4-ARR (Q14671 828-1176 N971A/H972R/Q975R): as the sequence (Q14671 828-1176 C1007L/R1008Q/Q1011R) above, with N144A, H145R, Q148R, L180C, Q181R, R184Q counted along it
Summary of the method: as §1

PUM1 PUF domain R4-DFC = PUM1 PUF domain R4-DFC (Homo sapiens, UniProt Q14671 828-1176, N971D;H972F;Q975C)
Chain of PUM1 PUF domain R4-DFC (Q14671 828-1176 N971D/H972F/Q975C): as the sequence (Q14671 828-1176 C1007L/R1008Q/Q1011R) above, with N144D, H145F, Q148C, L180C, Q181R, R184Q counted along it
Summary of the method: as §1

PUM1 PUF domain R3-RCG = PUM1 PUF domain R3-RCG (Homo sapiens, UniProt Q14671 828-1176, C935R;R936C;Q939G)
Chain of PUM1 PUF domain R3-RCG (Q14671 828-1176 C935R/R936C/Q939G): as the sequence (Q14671 828-1176 C1007L/R1008Q/Q1011R) above, with C108R, R109C, Q112G, L180C, Q181R, R184Q counted along it
Summary of the method: as §1

PUM1 PUF domain R3-LSA = PUM1 PUF domain R3-LSA (Homo sapiens, UniProt Q14671 828-1176, C935L;R936S;Q939A)
Chain of PUM1 PUF domain R3-LSA (Q14671 828-1176 C935L/R936S/Q939A): as the sequence (Q14671 828-1176 C1007L/R1008Q/Q1011R) above, with C108L, R109S, Q112A, L180C, Q181R, R184Q counted along it
Summary of the method: as §1

PUM1 PUF domain R2-QWR = PUM1 PUF domain R2-QWR (Homo sapiens, UniProt Q14671 828-1176, N899Q;Y900W;Q903R)
Chain of PUM1 PUF domain R2-QWR (Q14671 828-1176 N899Q/Y900W/Q903R): as the sequence (Q14671 828-1176 C1007L/R1008Q/Q1011R) above, with N72Q, Y73W, Q76R, L180C, Q181R, R184Q counted along it
Summary of the method: as §1

PUM1 PUF domain R8-KKK = PUM1 PUF domain R8-KKK (Homo sapiens, UniProt Q14671 828-1176, N1122K;Y1123K;Q1126K)
Chain of PUM1 PUF domain R8-KKK (Q14671 828-1176 N1122K/Y1123K/Q1126K): as the sequence (Q14671 828-1176 C1007L/R1008Q/Q1011R) above, with L180C, Q181R, R184Q, N295K, Y296K, Q299K counted along it
Summary of the method: as §1

PUM1 PUF domain R4-RYP = PUM1 PUF domain R4-RYP (Homo sapiens, UniProt Q14671 828-1176, N971R;H972Y;Q975P)
Chain of PUM1 PUF domain R4-RYP (Q14671 828-1176 N971R/H972Y/Q975P): as the sequence (Q14671 828-1176 C1007L/R1008Q/Q1011R) above, with N144R, H145Y, Q148P, L180C, Q181R, R184Q counted along it
Summary of the method: as §1

PUM1 PUF domain R4-SNQ = PUM1 PUF domain R4-SNQ (Homo sapiens, UniProt Q14671 828-1176, N971S;H972N)
Chain of PUM1 PUF domain R4-SNQ (Q14671 828-1176 N971S/H972N): as the sequence (Q14671 828-1176 C1007L/R1008Q/Q1011R) above, with N144S, H145N, L180C, Q181R, R184Q counted along it
Summary of the method: as §1

PUM1 PUF domain R5-ERV = PUM1 PUF domain R5-ERV (Homo sapiens, UniProt Q14671 828-1176, C1007E;Q1011V)
Chain of PUM1 PUF domain R5-ERV (Q14671 828-1176 C1007E/Q1011V): as the sequence (Q14671 828-1176 C1007L/R1008Q/Q1011R) above, with L180E, Q181R, R184V counted along it
Summary of the method: as §1

PUM1 PUF domain R4-PRC = PUM1 PUF domain R4-PRC (Homo sapiens, UniProt Q14671 828-1176, N971P;H972R;Q975C)
Chain of PUM1 PUF domain R4-PRC (Q14671 828-1176 N971P/H972R/Q975C): as the sequence (Q14671 828-1176 C1007L/R1008Q/Q1011R) above, with N144P, H145R, Q148C, L180C, Q181R, R184Q counted along it
Summary of the method: as §1

PUM1 PUF domain R3-NAL = PUM1 PUF domain R3-NAL (Homo sapiens, UniProt Q14671 828-1176, C935N;R936A;Q939L)
Chain of PUM1 PUF domain R3-NAL (Q14671 828-1176 C935N/R936A/Q939L): as the sequence (Q14671 828-1176 C1007L/R1008Q/Q1011R) above, with C108N, R109A, Q112L, L180C, Q181R, R184Q counted along it
Summary of the method: as §1

PUM1 PUF domain R3-VRY = PUM1 PUF domain R3-VRY (Homo sapiens, UniProt Q14671 828-1176, C935V;Q939Y)
Chain of PUM1 PUF domain R3-VRY (Q14671 828-1176 C935V/Q939Y): as the sequence (Q14671 828-1176 C1007L/R1008Q/Q1011R) above, with C108V, Q112Y, L180C, Q181R, R184Q counted along it
Summary of the method: as §1

PUM1 PUF domain R8-KWS = PUM1 PUF domain R8-KWS (Homo sapiens, UniProt Q14671 828-1176, N1122K;Y1123W;Q1126S)
Chain of PUM1 PUF domain R8-KWS (Q14671 828-1176 N1122K/Y1123W/Q1126S): as the sequence (Q14671 828-1176 C1007L/R1008Q/Q1011R) above, with L180C, Q181R, R184Q, N295K, Y296W, Q299S counted along it
Summary of the method: as §1

PUM1 PUF domain R5-THL = PUM1 PUF domain R5-THL (Homo sapiens, UniProt Q14671 828-1176, C1007T;R1008H;Q1011L)
Chain of PUM1 PUF domain R5-THL (Q14671 828-1176 C1007T/R1008H/Q1011L): as the sequence (Q14671 828-1176 C1007L/R1008Q/Q1011R) above, with L180T, Q181H, R184L counted along it
Summary of the method: as §1

PUM1 PUF domain R2-RTQ = PUM1 PUF domain R2-RTQ (Homo sapiens, UniProt Q14671 828-1176, N899R;Y900T)
Chain of PUM1 PUF domain R2-RTQ (Q14671 828-1176 N899R/Y900T): as the sequence (Q14671 828-1176 C1007L/R1008Q/Q1011R) above, with N72R, Y73T, L180C, Q181R, R184Q counted along it
Summary of the method: as §1

Chain of PUM1 PUF domain R5-FHI (Q14671 828-1176 C1007F/R1008H/Q1011I): as the sequence (Q14671 828-1176 C1007L/R1008Q/Q1011R) above, with L180F, Q181H, R184I counted along it

GGCUAGAACUAGUGGAUCCCCCGGCGCCCGGCGGCUCGAGCCCGGGUAAGUGUUAAUAGUCUGCAUGCCGCCGGGCGCCAUGCCUGCAGGUCGACUCUAGAAAACAUG
binding signal (PUM1 PUF domain R5-FHI): 2.85 log2 enrichment (interaction score) | binding signal (PUM1 PUF domain R5-LQR): 2.83 log2 enrichment (interaction score) | binding signal (PUM1 PUF domain R5-QKV): 2.71 log2 enrichment (interaction score)

GGCUAGAACUAGUGGAUCCCCCGGCGCCCGGCGGCUCGAGCCCGGGUAAGUGUACAUAGUCUGCAUGCCGCCGGGCGCCAUGCCUGCAGGUCGACUCUAGAAAACAUG
binding signal (PUM1 PUF domain R4-SYP): 6.78 log2 enrichment (interaction score) | binding signal (PUM1 PUF domain R4-MRG): 1.34 log2 enrichment (interaction score) | binding signal (PUM1 PUF domain R4-ARR): 2.99 log2 enrichment (interaction score) | binding signal (PUM1 PUF domain R4-DFC): 5.67 log2 enrichment (interaction score)

GGCUAGAACUAGUGGAUCCCCCGGCGCCCGGCGGCUCGAGCCCGGGUAAGUGUAAGUAGUCUGCAUGCCGCCGGGCGCCAUGCCUGCAGGUCGACUCUAGAAAACAUG
binding signal (PUM1 PUF domain R3-RCG): 2.96 log2 enrichment (interaction score) | binding signal (PUM1 PUF domain R3-LSA): 4.84 log2 enrichment (interaction score)

GGCUAGAACUAGUGGAUCCCCCGGCGCCCGGCGGCUCGAGCCCGGGUAAGUGUAAACAGUCUGCAUGCCGCCGGGCGCCAUGCCUGCAGGUCGACUCUAGAAAACAUG
binding signal (PUM1 PUF domain R2-QWR): 4.86 log2 enrichment (interaction score)

GGCUAGAACUAGUGGAUCCCCCGGCGCCCGGCGGCUCGAGCCCGGGUAAGUGUAAUUAGUCUGCAUGCCGCCGGGCGCCAUGCCUGCAGGUCGACUCUAGAAAACAUG
binding signal (PUM1 PUF domain R3-RCG): 3.58 log2 enrichment (interaction score) | binding signal (PUM1 PUF domain R3-LSA): 2.8 log2 enrichment (interaction score)

GGCUAGAACUAGUGGAUCCCCCGGCGCCCGGCGGCUCGAGCCCGGGUAAGCGUAAAUAGUCUGCAUGCCGCCGGGCGCCAUGCCUGCAGGUCGACUCUAGAAAACAUG
binding signal (PUM1 PUF domain R8-KKK): 3.81 log2 enrichment (interaction score)

GGCUAGAACUAGUGGAUCCCCCGGCGCCCGGCGGCUCGAGCCCGGGUAAGUGUAUAUAGUCUGCAUGCCGCCGGGCGCCAUGCCUGCAGGUCGACUCUAGAAAACAUG
binding signal (PUM1 PUF domain R4-SYP): 6.95 log2 enrichment (interaction score) | binding signal (PUM1 PUF domain R4-MRG): 1.61 log2 enrichment (interaction score) | binding signal (PUM1 PUF domain R4-RYP): 2.78 log2 enrichment (interaction score) | binding signal (PUM1 PUF domain R4-SNQ): 4.52 log2 enrichment (interaction score)

GGCUAGAACUAGUGGAUCCCCCGGCGCCCGGCGGCUCGAGCCCGGGUAAGUGUGAAUAGUCUGCAUGCCGCCGGGCGCCAUGCCUGCAGGUCGACUCUAGAAAACAUG
binding signal (PUM1 PUF domain R5-ERV): 3.34 log2 enrichment (interaction score)

GGCUAGAACUAGUGGAUCCCCCGGCGCCCGGCGGCUCGAGCCCGGGUAAGUGUCAAUAGUCUGCAUGCCGCCGGGCGCCAUGCCUGCAGGUCGACUCUAGAAAACAUG
binding signal (PUM1 PUF domain R5-LQR): 3.47 log2 enrichment (interaction score) | binding signal (PUM1 PUF domain R5-ERV): 2.93 log2 enrichment (interaction score)

GGCUAGAACUAGUGGAUCCCCCGGCGCCCGGCGGCUCGAGCCCGGGUAAGUGUAAAUAGUCUGCAUGCCGCCGGGCGCCAUGCCUGCAGGUCGACUCUAGAAAACAUG
binding signal (PUM1 PUF domain R4-PRC): 2.48 log2 enrichment (interaction score) | binding signal (PUM1 PUF domain R5-LQR): 1.81 log2 enrichment (interaction score) | binding signal (PUM1 PUF domain R5-ERV): 5.11 log2 enrichment (interaction score) | binding signal (PUM1 PUF domain R3-NAL): 3.24 log2 enrichment (interaction score) | binding signal (PUM1 PUF domain R3-RCG): 0.63 log2 enrichment (interaction score) | binding signal (PUM1 PUF domain R4-MRG): 2.56 log2 enrichment (interaction score) | binding signal (PUM1 PUF domain R4-RYP): 5.03 log2 enrichment (interaction score) | binding signal (PUM1 PUF domain R3-VRY): 4.24 log2 enrichment (interaction score) | binding signal (PUM1 PUF domain R8-KWS): 3.68 log2 enrichment (interaction score) | binding signal (PUM1 PUF domain R5-THL): 4.39 log2 enrichment (interaction score)

GGCUAGAACUAGUGGAUCCCCCGGCGCCCGGCGGCUCGAGCCCGGGUAAGUGUAAAAAGUCUGCAUGCCGCCGGGCGCCAUGCCUGCAGGUCGACUCUAGAAAACAUG
binding signal (PUM1 PUF domain R2-RTQ): 2.44 log2 enrichment (interaction score)
